Assay outcomes as filed in PubChem.
NALP3 yeast inh: NALP3 inflammasome inhibitors in reconstituted yeast, primary screen, luminescence, uHTS; Yeast reconstituted NLRP3/ASC/caspase-1, beta-gal luminescence, 24 h; inhibition, % at 10 µM; 330,000 compounds, 0.39% hits;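 active = inhibition of 50% or more; inactive = inhibition below 50%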;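 also: plate controls were induced DMSO wells for no effect and uninduced yeast grown without galactose for full effect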
tim10-1 inh: growth inhibitors of tim10-1 mutant yeast, primary screen, luminescence, uHTS; S. cerevisiae tim10-1 ts strain growth, BacTiter-Glo, 24 h; inhibition, % at 20 µM; 330,000 compounds, 2.2% hits;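 active = inhibition of at least 40%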;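 also: mutant grown at 25 °C; 0% = DMSO wells with yeast and 100% = wells holding no yeast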
tim23-1 inh: growth inhibitors of tim23-1 mutant yeast, primary screen, luminescence, uHTS. inhibition, % at 20 µM. 330,000 compounds, 1.3% hits. S. cerevisiae tim23-1 growth, BacTiter-Glo luminescence, 24 h;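 active = growth inhibition of the mutant yeast at or above 50%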;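 also: temperature-sensitive mutant grown at 25 °C; plate controls were DMSO-treated mutant yeast for no effect and medium wells lacking yeast for full effect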
TIM10 inh: growth inhibitors of isogenic TIM10 control yeast, primary screen, counter-screen for tim10-1 yeast inhibitor project, luminescence, uHTS; S. cerevisiae TIM10 strain growth, BacTiter-Glo luminescence, 24 h; inhibition, % at 10 µM; 330,000 compounds, 1.4% hits; AID 463195, 2010;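 active = inhibition of 40% or more at the single tested concentration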;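 also: wild-type TIM10 isogenic control strain grown at permissive 25 °C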
NALP1 inh: NALP1 inflammasome inhibitors in reconstituted yeast, colorimetric, S. cerevisiae, triplicate retest; S. cerevisiae NALP1/ASC/caspase-1 growth, X-gal OD620, 72 h; inhibition, % at 10 µM; 280,000 compounds, 0.61% hits; AID 2071, 2009; in the data active = inhibition mostly above about 24%, no sharp cut-off; inactive = mostly below about 32%
TIM10 conf: growth inhibitors of wild-type TIM10 yeast, confirmation, counter-screen for tim10-1 synthetic lethality project, single concentration, luminescence, S. cerevisiae | 4,600 compounds, 63% hits | S. cerevisiae tim10 strain growth, BacTiter-Glo luminescence, 24 h | inhibition, % at 10 µM | shares compounds with TIM10 inh;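 active = inhibition of yeast growth at or above a set limit in either of two replicates at 10 µM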;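 also: this counterscreen used the strain with wild-type TIM10; 0% = yeast with DMSO and 100% = medium wells lacking yeast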
Active calls of the source: *. Hits are enriched below; roughly 4% of the tested compounds scored in any of these assays.

Screening CCN(Cc1ccccc1)C(=O)COC(=O)[C@@H]1CCCN1C(=O)c1cccs1 returned NALP3 yeast inh 18, tim10-1 inh 17, tim23-1 inh 13 and TIM10 inh -2.
For O=S(=O)(c1ccc(Cl)s1)N1CCN(Cc2ccccc2)CC1 the results were NALP3 yeast inh 32, tim10-1 inh 24, tim23-1 inh 27, TIM10 inh -2 and NALP1 inh 4.
`CCCCC1CCC(/C(N)=N/O)CC1` (centres undefined) gave NALP3 yeast inh 10, tim10-1 inh 25, tim23-1 inh 23, TIM10 inh 24 and NALP1 inh -8.
Screening COc1ccc(CCC(=O)NCC2CCCCC2)cc1OC returned NALP3 yeast inh 22, tim10-1 inh -3, tim23-1 inh 10, TIM10 inh -3 and NALP1 inh 11.
`Cc1ccccc1-c1nn(-c2ccc(F)cc2F)cc1CNC1CC1` gave NALP3 yeast inh 19, tim10-1 inh 22, tim23-1 inh 24, TIM10 inh 14 and NALP1 inh 8.
Screening CCOC(=O)C1(Cc2ccccc2C)CCCN(C(=O)CCc2cccnc2)C1 (centres undefined) returned NALP3 yeast inh 16, tim10-1 inh -1, tim23-1 inh 16, TIM10 inh 14 and NALP1 inh 6.
`O=C(Nc1cc(Oc2ccc(Cl)cc2)cc([N+](=O)[O-])c1)c1ccco1` gave NALP3 yeast inh 32, tim10-1 inh 32, tim23-1 inh 40, TIM10 inh 65*, NALP1 inh 18 and TIM10 conf -13.
For COc1ccc(-c2cc(=Nc3ccc(C)cc3)c3ccccc3o2)cc1 the results were NALP3 yeast inh 25, tim10-1 inh 37, tim23-1 inh 48, TIM10 inh 55*, NALP1 inh -3 and TIM10 conf 47*.
O=C(O)C1Nc2ccc(C(F)(F)F)cc2C2OCCC12 (centres undefined) was read as NALP3 yeast inh 8, tim10-1 inh 4, tim23-1 inh 15 and TIM10 inh 11.
COc1ccccc1C(=O)Oc1ccccc1C(=O)Nc1ccccc1 was read as NALP3 yeast inh 26, tim10-1 inh 7, tim23-1 inh 49, TIM10 inh 41*, NALP1 inh -5 and TIM10 conf 31.
O=C(Oc1ccc2c3c(c(=O)oc2c1)CCCC3)c1ccco1 was read as NALP3 yeast inh 18, tim10-1 inh 30, tim23-1 inh 50, TIM10 inh 44*, NALP1 inh 9 and TIM10 conf 45*.
COc1ccc(C(=O)NCc2ccon2)cc1OC1CCN(C(C)C)CC1 was read as NALP3 yeast inh 9, tim10-1 inh 2, tim23-1 inh 8, TIM10 inh 14 and NALP1 inh 24.
`O=C(COC(=O)c1ccc([N+](=O)[O-])s1)Nc1ncc(C(F)(F)F)cc1Cl` gave NALP3 yeast inh -11, tim10-1 inh 9, tim23-1 inh -12, TIM10 inh 65*, NALP1 inh 16 and TIM10 conf 72*.
Screening O=C(Oc1cccc(NC2=NS(=O)(=O)c3ccccc32)c1)c1cccnc1 returned NALP3 yeast inh 14, tim10-1 inh -11, tim23-1 inh -8, TIM10 inh 8 and NALP1 inh 2.
`Cc1ccc2nc(-c3cccc(NS(C)(=O)=O)c3)cc(-c3ccccc3)c2c1` gave NALP3 yeast inh 2, tim10-1 inh 12, tim23-1 inh 35, TIM10 inh 17 and NALP1 inh 13.
Screening O=C(c1cc(Cl)ccc1[N+](=O)[O-])n1cnc2ccccc21 returned NALP3 yeast inh -4, tim10-1 inh 35, tim23-1 inh 48, TIM10 inh 41*, NALP1 inh 13 and TIM10 conf 29.
`COc1cccc(-c2csc(N3CCN(C(=O)NC45CC6CC(CC(C6)C4)C5)CC3)n2)c1` gave NALP3 yeast inh 15, tim10-1 inh 34, tim23-1 inh 24, TIM10 inh 42*, NALP1 inh -1 and TIM10 conf 25.
